# G9a inh-1: inhibitors of human histone lysine methyltransferase G9a. Q96KQ7. G9a H3K9 monomethylation, AlphaScreen, 2 h. Potency, µM (doses to about 102 µM), hits mostly inhibitors. hit rate 8.8% among 350,000. AID 504332; note: nearly all actives have a fitted effect of over 75% in size
# Target sequence (Q96KQ7 913-1193 limits assumed): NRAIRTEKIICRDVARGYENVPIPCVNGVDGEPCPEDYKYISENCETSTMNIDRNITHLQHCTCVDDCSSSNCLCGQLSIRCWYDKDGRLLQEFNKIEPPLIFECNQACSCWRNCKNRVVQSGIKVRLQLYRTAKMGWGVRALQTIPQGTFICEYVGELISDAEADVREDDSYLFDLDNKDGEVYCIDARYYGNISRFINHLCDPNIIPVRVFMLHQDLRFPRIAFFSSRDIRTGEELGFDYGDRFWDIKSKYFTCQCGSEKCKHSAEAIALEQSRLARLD
#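 Compounds were preincubated with 20 nM G9a for 15 min, after which biotinylated H3K9 peptide (500 nM) and SAM (20 uM) started a 2 h room-temperature reaction. Monomethylated product was quantified by antibody-based AlphaScreen chemiluminescence.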
# Six1-Eya2 blk: Six1/Eya2 interaction inhibition | Q15475+O00167 | AlphaScreen GST-Six1/His-Eya2 binding, biochemical; hits give low values | activity change, % (test concentration not listed) | hit rate 0.56% among 360,000 | AID 651725; in the data active = activity change below about -65%; inconclusive = mostly about -30% to -63%
#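 Homogeneous AlphaScreen proximity assay pairing GST-Six1 with His-tagged Eya2 (added as 5X mix: 250 nM and 500 nM) in 50 mM Tris pH 8.0, 300 mM NaCl, 1 mM TCEP. Glutathione donor and nickel acceptor beads; 1 h, 37 °C, dark.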
# BAZ2B inh: BAZ2B (human) inhibition | Q9UIF8 | AlphaScreen BAZ2B-H3K14Ac peptide displacement | Potency, µM (highest dose often 114 µM), hits mostly inhibitors | hit rate 4.4% among 360,000 | AID 504333; note: nearly all actives have a fitted effect of over 60% in size
#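 BAZ2B (50 nM) with biotin-H3(5-23)K14Ac peptide (50 nM) in PBS pH 7.4, 0.01% Tween-20, preformed 30 min, then compound 30 min at room temperature; top concentration 110uM. AlphaScreen streptavidin donor/nickel chelate acceptor beads (10 ug/mL final), 20 min dark, signal read.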
# HP1b chromo inh: HP1-beta chromodomain-methylated histone interaction inhibition; P83916; AlphaScreen HP1-beta / biotin-H3K9me3 peptide binding; Potency, µM (highest dose often 114 µM), hits mostly inhibitors; hit rate 0.56% among 390,000; AID 540317; note: nearly all actives have a fitted effect of over 70% in size
# Target sequence (P83916 whole entry, looked up): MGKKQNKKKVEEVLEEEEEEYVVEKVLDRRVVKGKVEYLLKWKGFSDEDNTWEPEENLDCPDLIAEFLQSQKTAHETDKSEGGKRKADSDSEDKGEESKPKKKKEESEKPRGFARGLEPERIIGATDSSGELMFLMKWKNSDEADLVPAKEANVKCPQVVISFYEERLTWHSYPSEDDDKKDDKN
#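 Compound inhibition of the preformed complex between 50 nM HP1-beta and 50 nM biotinylated H3K9me3 peptide was read by AlphaScreen. Buffer was PBS pH 7.4 with 0.01% Tween-20. Incubations ran 30 min at room temperature, with 10 ug/mL donor/acceptor beads.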
# CtBP-E1A inh: CtBP/E1A binding inhibition | AlphaScreen GST-E1A/His-CtBP binding, 1536-well; hits give low values | activity change, % (no concentration beside the values) | hit rate 0.49% among 340,000 | AID 651724; in the data active = activity change below about -65%; inconclusive = mostly about -30% to -63%
#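 AlphaScreen with 125 nM GST-E1A and 125 nM His-CtBP (5X stocks) in Tris pH 8.0, 300 mM NaCl, BSA, Tween 20, TCEP. Compounds preincubated 2 h at 37 deg C, then glutathione donor/nickel acceptor beads added for 1 h at 37 deg C in dark.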
# JMJD2A Tudor inh: inhibitors of human JMJD2A Tudor domain; AID 504339; AlphaScreen JMJD2A-Tudor / H3K4me3 peptide binding; hit rate 4.4% among 390,000; Potency, µM (series often up to 114 µM), hits mostly inhibitors; note: nearly all actives have a fitted effect of over 50% in size
# JMJD2E inh-1: blocks human JMJD2E demethylase activity. JMJD2E demethylase, FDH-coupled NADH fluorescence. AID 493212. hit rate 89% among 130. shares compounds with BAZ2B inh. Potency, µM (titrated, usually from 57 µM), actives largely listed as inhibitors
# ME-1 prolif: ME-1 cell growth inhibition. shares compounds with BAZ2B inh. ME-1 cell proliferation, ATP luminescence, 48 h. Potency, µM (series often up to 56.1 µM), usual class: inhibitors. hit rate 20% among 140
# JMJD2E inh-2: confirmation of inhibitors of human JMJD2E demethylase | shares compounds with JMJD2A Tudor inh | Recombinant JMJD2E, FDH-coupled NADH fluorescence (FDH is formaldehyde dehydrogenase) | Potency, µM (top dose mostly 56.8 µM), actives largely listed as inhibitors | hit rate 93% among 140
# FDH inh: FDH (Pseudomonas putida) inhibition counter-screen; shares compounds with JMJD2A Tudor inh; FDH enzyme assay, NADH fluorescence kinetic; Potency, µM (series often up to 56.7 µM), most hits filed as inhibitors; hit rate 10% among 140
# G9a inh-2: confirmation of human histone methyltransferase G9a inhibitors; hit rate 89% among 370; G9a H3K9 monomethylation, AlphaScreen, 2 h; shares compounds with JMJD2A Tudor inh; AID 588344; Potency, µM, hits mostly inhibitors; note: nearly all actives have a fitted effect of over 65% in size
# Hits are given with their value; . = inactive; ? = inconclusive; / = no result given; ! = not confirmed by another sample; [ ] = dose if it differs, or a comment. Shown are actives, neighbours in structure and some others; about 10% of the full set was active somewhere. Unless noted, calls come from the whole dose curve; as a rule, active = well fitted curve in the direction sought with a large enough effect; inconclusive = small, poorly fitted or top-dose-only effect, or another doubt; inactive = no such curve, though single readings can be large; an effect the other way counts as inactive or inconclusive.
SMILES,G9a inh-1,Six1-Eya2 blk,BAZ2B inh,HP1b chromo inh,CtBP-E1A inh,JMJD2A Tudor inh,G9a inh-2,others
COC(=O)N1CCC2(CCN(CC(C)C)CC2)CC1,.[12.7 µM],/,/,/,/,/,/,
CN1Cc2ccccc2[C@@H]2c3cccc4[nH]cc(c34)C[C@H]21,13µM,/,/,/,/,/,/,ME-1 prolif=11µM
Cc1ccccc1C(=O)N1Cc2cnnn2-c2ccccc2C1C#N (stereo not drawn),/,.,/,.,.,.,/,
COc1ccc(OCC(=O)N2CCN(Cc3ccc(SC)cc3)CC2)cc1,2.2µM,.,50µM!,?,.,2.5µM,32,
Cc1cc(=O)oc2c1c(C)nn2-c1nn[nH]n1,0.71µM,.,40µM,?,.,14µM,0.36,
c1ccc(N2CCCC3(CCNCC3)C2)nc1,.[12.7 µM],/,/,/,/,/,/,
Cc1c(OCC(F)(F)F)ccnc1CS(=O)c1nc2ccccc2[nH]1 (stereo not drawn),6.7µM!,.,35µM,.,.,?,0.5,
O=C(O)c1ccc(O)c2ncc(N3CCNCC3)cc12,/,/,/,/,/,/,/,JMJD2E inh-1=4.1µM;JMJD2E inh-2=?;FDH inh=.
C=CCn1c(=O)c(C=Nc2c(OC)cccc2[N+](=O)[O-])c(O)n(CCCC)c1=O,.,.,?,.,.,.,/,
CC[n+]1c(-c2ccccc2)c2cc(N)ccc2c2ccc(N)cc21,13µM,?,/,?,.,?,/,ME-1 prolif=10µM
Cn1c(CNC(=O)c2ccco2)nnc1SCC(=O)N1c2ccccc2Sc2ccccc21,?,.,.,.,.,.,1,
CC1(C)[C@@H](O)C[C@H]2[C@](C)(O)[C@@H]3CC[C@H]4[C@@H](O)[C@@]3(C[C@@H](O)[C@@]21O)C[C@@]4(C)O,.,/,/,/,/,/,/,
CC(C)(O)C1O[C@H]2CC[C@@]3(C)[C@@](O)(CC[C@H]4Cc5c([nH]c6ccccc56)[C@@]43C)C2=CC1=O (stereo partly drawn),.,/,/,/,/,/,/,
CC(=NCCc1ccccc1)c1c(O)n(C)c(=O)n(C)c1=O,.,.,.,.,.,.,/,
Cc1cccc(N2CCN(CCc3ccccc3)CC2)c1C,.[12.7 µM],.,?,.,.,.,/,
CN1CC[C@]2(C)c3cc(O)ccc3N(C)[C@@H]12,8.9µM,/,/,/,/,/,/,JMJD2E inh-2=10µM;FDH inh=?
